Assay outcomes deposited in PubChem by several laboratories.
Most compounds without a hit are left out; they make up all but 2.6% or so of the library.
EBV LMP1 NFkB = reduces LMP1-driven NF-kappaB luciferase signal; LMP1-induced NF-kappaB luciferase reporter cells, luminescence; inhibition, % at 12.5 µM; 350,000 tested, 0.69% active; in the data active = inhibition above about 41%; inconclusive = no clear call, values can overlap the other calls;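 note: 0% = neutral control wells and 100% = reference inhibitor control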
LGR2 antag = blocks bursicon-induced cAMP signaling via Drosophila LGR2. HEK293 LGR2, CRE-luciferase, bursicon-stimulated, 4 h. inhibition, % at 9.99 µM. 380,000 tested, 0.35% active. AID 720647;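 active = drop in luminescence signal, shown as inhibition above about 50% in the replicate tests, limit read from the data, passing the limit was not always enough; inconclusive = probably only some replicates passing the limit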;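 note: agonist challenge used bursicon conditioned medium at about half maximal strength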
aDG glyco up = increases alpha dystroglycan glycosylation; Pro5-aDG cells, alpha-DG glycosylation AlphaScreen (IIH6); 0% Pro5, 100% B10-LARGE cell signal; activation, % at 10 µM; 360,000 tested, 0.22% active; AID 624168;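 active = activation of at least 8% versus controls, or a plate z-score of at least 8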;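 note: Pro5 are CHO cells carrying HIG-tagged alpha-DG that lacks glycosylation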
TWEAK Fn14 block = TWEAK-Fn14 signaling inhibition; TWEAK-stimulated Fn14 reporter cells, luciferase luminescence, 8 h; inhibition, % at 10 µM; 360,000 tested, 2% active; in the data active = inhibition above about 50%
TROY NFkB inh = inhibitors of TROY-dependent NF-kB signaling | AID 1347056 | inhibition, % at 10 µM | Q293 LMP1-TROYcd NF-kB luciferase reporter, 4 h | 360,000 tested, 0.98% active;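 active = compounds whose plate-normalised and pattern-corrected inhibition of the luciferase reporter signal at the single screening dose is 50% or more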
HSP90 inh = blocks HSP90-mediated luciferase refolding in reticulocyte lysate. Rabbit reticulocyte lysate, luciferase refolding luminescence, 3 h. inhibition, % at 5.6 µM. 290,000 tested, 0.91% active. AID 1789;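 active = inhibition above the screen-wide mean plus 3 SD, computed separately per campaign, cut at about 16% in these data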;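 note: 0% = DMSO wells and 100% = 60 µM geldanamycin wells; inhibitors lower the luminescence because luciferase stays unfolded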
HSP90 confirm = confirmation of HSP90 inhibitors; shares compounds with HSP90 inh; rabbit reticulocyte lysate, luciferase refolding luminescence, 3 h; 2,300 tested, 64% active; AID 1846; inhibition, % at 5.9 µM; in the data active = inhibition above about 18%;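 note: 0% = vehicle wells and 100% = reference inhibitor wells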
FLuc counter = counter-screen for HSP90 inhibitors: inhibitors of firefly luciferase; AID 1847; purified native firefly luciferase, luminescence; shares compounds with HSP90 inh; inhibition, % at 5.9 µM; 2,300 tested, 48% active;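 active = inhibition above the mean inhibition of all tested sample wells plus 3 SD, cut at about 10% in these data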;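 note: 0% = DMSO with luciferase and 100% = wells lacking luciferase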
Target sequence (P08659 whole entry, looked up): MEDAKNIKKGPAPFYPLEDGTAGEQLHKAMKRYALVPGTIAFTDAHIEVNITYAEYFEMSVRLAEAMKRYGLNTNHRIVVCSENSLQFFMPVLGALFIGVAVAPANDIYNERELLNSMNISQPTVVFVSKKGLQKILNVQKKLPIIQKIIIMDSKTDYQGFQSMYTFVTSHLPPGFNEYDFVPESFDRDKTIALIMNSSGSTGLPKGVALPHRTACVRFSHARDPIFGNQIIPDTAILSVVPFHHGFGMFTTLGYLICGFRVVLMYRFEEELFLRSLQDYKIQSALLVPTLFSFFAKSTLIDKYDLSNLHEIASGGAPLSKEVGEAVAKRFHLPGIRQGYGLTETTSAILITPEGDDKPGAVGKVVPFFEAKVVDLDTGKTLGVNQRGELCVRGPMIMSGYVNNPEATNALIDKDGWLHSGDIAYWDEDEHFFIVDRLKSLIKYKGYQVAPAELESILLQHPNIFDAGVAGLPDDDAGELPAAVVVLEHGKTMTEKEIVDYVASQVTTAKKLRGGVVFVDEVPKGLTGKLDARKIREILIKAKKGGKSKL
The depositor's hits bear a star; ? = inconclusive; / = no result shown.

SMILES | EBV LMP1 NFkB | LGR2 antag | aDG glyco up | TWEAK Fn14 block | TROY NFkB inh | HSP90 inh | HSP90 confirm | FLuc counter
COc1ccc2c3c(n(C)c2c1)[C@@H](CO)N(C(=O)CN1CCOCC1)CC31CN(C(C)=O)C1 | / | -6 | / | / | / | / | / | /
COc1ccc(OC)c(CNC(=O)CCn2nc(C)c3c(C)n(-c4ccccc4)nc3c2=O)c1 | -4 | 7 | 0 | -12 | -4 | -2 | / | /
CC(=O)c1c(C)[nH]c(C(=O)OCc2ccccc2)c1C | -1 | -54 | 2 | 1 | -41 | -1 | / | /
CC(C)=CC(=O)N1CC[C@@H](N2CCN(c3ccccc3F)CC2)[C@H](O)C1 | -25 | 1 | 0 | 1 | -1 | -2 | / | /
CC(C)(C)c1ccc(C(=O)Nc2ccc(CC(=O)O)cc2)o1 | 72* | -7 | 0 | 88* | 55* | 22* | 23* | -30
CC(C)NC(=O)NCC[C@H]1CC[C@H](NC(=O)Nc2ccccc2)[C@@H](CO)O1 | / | 1 | / | / | / | / | / | /
Cc1ccccc1Cn1nnc(-c2cccc(C(=O)O)c2)n1 | 3 | 32 | 0 | 4 | -86 | 38* | 54* | 66*
CCCN(C)C[C@@H]1Oc2cc(C#Cc3cccnc3)ccc2S(=O)(=O)N([C@@H](C)CO)C[C@@H]1C | / | -2 | / | / | / | / | / | /
Cc1c(-c2ccccc2)oc2c(C(=O)N3CCN(c4ccc([N+](=O)[O-])cc4)CC3)cccc2c1=O | 32 | 43 | 1 | 75* | 42 | 21* | 10 | 1
c1ccc2c(C3=NNC(=NC4CC4)SC3)c[nH]c2c1 | 40 | 58* | 0 | 78* | 36 | 19* | 61* | 38*
Cc1ccc(C2NC(=O)NC3=C2CCc2ccccc23)cc1 (configuration not stated) | -3 | -12 | 1 | 79* | 69* | 23* | 52* | 67*
N/C(=N\OC(=O)c1ccccc1[N+](=O)[O-])c1ccccn1 | 20 | 20 | 0 | 34 | 14 | 0 | / | /
COc1ccc2c3c(n(C)c2c1)[C@H](CO)N(C(=O)Cc1ccccn1)CC31CCN(CC2CCOCC2)CC1 | / | -31 | / | / | / | / | / | /
O=C(NCC[C@@H]1CC[C@H](NC(=O)C2CCC2)[C@@H](CO)O1)c1cc(Cl)cc(Cl)c1 | / | -12 | / | / | / | / | / | /
O=S(=O)(O)c1cccc(N=Nc2c(O)ccc3ccccc23)c1 | 11 | -4 | 0 | -3 | 3 | 33* | 34* | 0
Cc1ccc2c(c1)N(C(=O)CCC(=O)NCc1ccccc1)CC(C)O2 (configuration not stated) | -8 | -1 | 0 | 1 | -5 | -3 | / | /
c1csc(-c2nc(CN3CCSCC3)cs2)c1 | 30 | ? | 0 | 60* | 15 | 27* | 55* | 31*
CC(C)(C)c1ccc(C(=O)Nc2ccc(C=C(C#N)C#N)cc2)cc1 | -3 | -69 | 0 | -2 | -5 | 39* | 45* | -16
Oc1ccccc1-c1cc(-c2ccc3c(c2)OCCO3)n[nH]1 | -12 | / | 0 | 71* | 58* | 21* | 38* | 35*
Cc1ccc(O)c(Nc2c3ccccc3nc3ccccc23)c1 | 2 | -11 | 0 | -9 | 1 | 39* | 4 | -4
Cc1ccc(S(=O)(=O)Cc2ccc(C(=O)N3CCN(c4cc(C)ccc4C)CC3)o2)cc1 | -4 | / | 0 | 29 | 11 | 4 | / | /
Cc1ccc(-c2csc(NC(=O)c3ccc(-c4ccccc4)cc3)n2)o1 | -2 | / | 1 | 67* | 49 | 37* | 36* | 0
C[C@H](CO)N1C[C@H](C)[C@@H](CN(C)S(=O)(=O)c2ccc(F)cc2)Oc2ccc(NC(=O)C3CC3)cc2CC1=O | / | 22 | / | / | / | / | / | /
COc1cccc(C#Cc2cnc3c(c2)C(=O)N([C@@H](C)CO)C[C@H](C)[C@H](CN(C)C(=O)C2CC2)O3)c1 | / | -24 | / | / | / | / | / | /
CCC(=O)Nc1cc(C(=O)OCC(=O)c2ccccc2)ccc1C | -11 | -26 | 0 | 25 | 15 | 20* | 45* | -34
SMILES | EBV LMP1 NFkB | LGR2 antag | aDG glyco up | TWEAK Fn14 block | TROY NFkB inh | HSP90 inh | HSP90 confirm | FLuc counter
CCCc1ccc(-c2ccc(/C=C/C(=O)O)cc2)nc1 | 75* | 58* | 0 | 94* | 14 | 59* | 82* | 51*
CO[C@H]1CC[C@@H]2CCN(C)C(=O)C[C@@H](c3ccccc3)CN(C)C(=O)c3cc(C#N)ccc3OC[C@@H]1O2 | / | 14 | / | / | / | / | / | /
c1ccc2nc(-c3nc4ccccc4[nH]3)ccc2c1 | -2 | / | 0 | 82* | 49 | 26* | 72* | 62*
COc1ccc(/C=N/Nc2ncccc2[N+](=O)[O-])c(OC)c1 | -9 | 66* | 0 | 72* | 52* | 51* | 70* | 62*
Oc1c(C=Nc2ccccc2)sc2ccccc12 | -48 | ? | 0 | 67* | 37 | 38* | 84* | 80*
Cc1ccc(NC(=O)CNC(=O)c2ccco2)cc1Cl | -10 | -34 | 0 | -4 | -12 | -4 | / | /
O=C(Nc1cccc(C(=O)O)c1)Nc1ccccc1Cl | ? | 70* | 0 | -13 | -51 | 77* | 74* | 71*
COC(=O)c1c(NC(=O)CC2SC(N)=NC2=O)sc2c1CCC(C)C2 (configuration not stated) | 2 | -5 | 0 | -26 | -3 | 2 | / | /
Nc1cccc(-c2cc3ccccc3oc2=O)c1 | 22 | -127 | 0 | 60* | 67* | 44* | 35* | -16
O=C1CC[C@H](OCc2ccccc2)CCN1[C@H](CSc1ccccc1)Cc1ccccc1 | 1 | -8 | 0 | -6 | -4 | 27* | -5 | -14
CC1CCN(c2nc3ccc(C(=O)O)cc3s2)CC1 | 63* | / | 0 | 96* | 34 | 97* | 100* | 92*
C[C@@H]1CCCCO[C@H](CN(C)S(=O)(=O)c2ccc(Cl)cc2)[C@@H](C)CN([C@H](C)CO)C(=O)c2cc(NC(=O)Nc3ccccc3)ccc2O1 | / | 3 | / | / | / | / | / | /
C[C@@H]1CN([C@@H](C)CO)C(=O)c2cc(NC(=O)CCCCCC(=O)Nc3ccccc3N)ccc2O[C@@H]1CN(C)S(C)(=O)=O | / | -5 | / | / | / | / | / | /
OC(c1ccccc1)(c1ccccc1)C1CCN(CCCOc2ccc(-c3ccc(F)cc3F)cc2)CC1 | / | 1 | / | / | / | / | / | /
CCc1ccc(/C=N/NC(=O)c2ccccn2)cc1 | 49* | 71* | 0 | 86* | 42 | 23* | 73* | 65*
Cc1noc(C)c1S(=O)(=O)Nc1ccc2c(c1)C(=O)N([C@@H](C)CO)C[C@H](C)[C@@H](CN(C)Cc1ccncc1)O2 | / | 7 | / | / | / | / | / | /
